The results in this text go back to the antibiotic and cytotoxicity screens of Wong et al. (2023).

Each structure is given as a SMILES string. Screen size: about 39,000 compounds; about 3,300 (8.5%) were called active. The sample as a whole holds a higher share of actives than the screen did.

The test has as its system HepG2. Description: cytotoxicity call (relative viability < 0.9). The note with it: 10 µM.
Consider `C[C@H]1CCCCO[C@H](CN(C)S(=O)(=O)c2ccccc2)[C@@H](C)CN([C@@H](C)CO)C(=O)c2cc(NC(=O)Nc3ccccc3)ccc2O1`, for which the cytotoxicity call is “inactive”.

As for `C[C@H](CO)N1C[C@H](C)[C@H](CN(C)Cc2ccc(Cl)c(Cl)c2)Oc2ccc(NC(=O)Nc3cccc4ccccc34)cc2C1=O`, the cytotoxicity call is “active”. On to `COc1cc(O)c2c(=O)c(OC)c(-c3ccc(OC)c(OC)c3)oc2c1`, for which the cytotoxicity call was “inactive”.

Regarding `C[C@@H]1CN([C@H](C)CO)C(=O)c2cc(C#CC3(O)CCCC3)cnc2O[C@@H]1CN(C)C(=O)CN(C)C`, the cytotoxicity call was “inactive”. Consider `COc1ccc([Si](C)(C)[C@H]2[C@H](CCO)O[C@@]3(C(=O)N(Cc4ccccc4)c4ccc(N5C(=O)COc6ccccc65)cc43)[C@@H]2C)cc1`, for which the cytotoxicity call is “active”.

In the case of `C[C@@H]1CN([C@@H](C)CO)C(=O)c2cc(NC(=O)Cc3cn(C)c4ccccc34)ccc2O[C@@H]1CN(C)S(C)(=O)=O`, the cytotoxicity call is “inactive”. Regarding `C[C@H](CO)N1C[C@H](C)[C@H](CN(C)Cc2ccc3c(c2)OCO3)Oc2ccc(NC(=O)Nc3ccc(C(F)(F)F)cc3)cc2CC1=O`, the cytotoxicity call is “active”. As for `CO[C@H]1O[C@H](CO)[C@@H](OC(=O)Nc2ccccc2-c2ccccc2)[C@H](OC(=O)Nc2ccc3c(c2)OCO3)[C@@H]1OC(=O)Nc1ccc2c(c1)OCO2`, the cytotoxicity call was “inactive”. For `O=C(C[C@H]1CC[C@H]2[C@@H](COC[C@H](O)CN2Cc2cc(F)ccc2F)O1)N[C@@H]1CCN(Cc2ccccc2)C1`, the cytotoxicity call is “inactive”. As for `Cc1c(C(=O)O)sc(=O)n1C`, the cytotoxicity call was “inactive”. With `C[C@H](CO)N1C[C@H](C)[C@H](CN(C)C(=O)c2ccccc2F)Oc2ncc(C#Cc3ccncc3)cc2C1=O`, the cytotoxicity call was “inactive”. For `C[C@H](CO)N1C[C@H](C)[C@H](CN(C)S(=O)(=O)c2ccccc2)OCCCC[C@H](C)Oc2ccc(NC(=O)Nc3ccc(F)cc3)cc2C1=O` the value was “inactive”; for `C[C@H](CO)N1C[C@H](C)[C@@H](CN(C)Cc2ccc3c(c2)OCO3)OCCCC[C@H](C)Oc2ccc(NC(=O)Cc3ccccc3)cc2C1=O`, “inactive”; for `OCCn1cncn1`, “inactive”. `Cc1cccn2c(=O)c3cc(S(=O)(=O)c4ccc(Br)cc4)c(=N)n(CCCN4CCOCC4)c3nc12`: the cytotoxicity call was “inactive”. As to `C=CCOC(=O)[C@@H]1[C@H]2C(=O)O[C@H](c3ccccc3)[C@H](c3ccccc3)N2[C@H](c2ccc(OCCOC(=O)NCCCCCC(=O)NO)cc2)[C@]12C(=O)Nc1ccc(I)cc12`, the cytotoxicity call is “inactive”. On to `COc1ccc(CN(C)C[C@H]2OCCCC[C@H](C)Oc3ccc(NS(=O)(=O)c4ccc(OC)cc4)cc3C(=O)N([C@H](C)CO)C[C@@H]2C)cc1`, for which the cytotoxicity call is “inactive”.

Take `C[C@H](CO)N1C[C@H](C)[C@H](CN(C)Cc2ccc(Cl)c(Cl)c2)OCc2ccccc2-c2c(n(C)c3ccccc23)C1=O`: the cytotoxicity call was “active”. For `CN(C)CCCN1C(=O)[C@@H]2[C@@H](C1=O)[C@@H]1C=C[C@@H]2C1` the value was “inactive”; for `C[C@@H]1CN([C@H](C)CO)C(=O)CCCn2cc(nn2)CO[C@H]1CN(C)S(=O)(=O)c1ccc(Oc2ccccc2)cc1`, “inactive”. Turning to `C[C@@H]1CCCCO[C@@H](CN(C)C(=O)Nc2cccc3ccccc23)[C@H](C)CN([C@@H](C)CO)C(=O)c2cc(NC(=O)Nc3cccc4ccccc34)ccc2O1`, the cytotoxicity call is “active”. Take `C[C@@H]1CN([C@H](C)CO)C(=O)Cc2cc(NS(=O)(=O)c3cccs3)ccc2O[C@@H]1CN(C)S(=O)(=O)c1cccs1`: the cytotoxicity call is “inactive”. Turning to `C[C@H]1CCCCO[C@H](CN(C)S(=O)(=O)c2ccccc2)[C@@H](C)CN([C@@H](C)CO)C(=O)c2cc(NC(=O)Nc3cccc4ccccc34)ccc2O1`, the cytotoxicity call is “inactive”. With `C[C@@H]1CCCCO[C@H](CN(C)Cc2ccc(C(F)(F)F)cc2)[C@H](C)CN([C@@H](C)CO)C(=O)c2cc(NS(=O)(=O)c3ccc(Cl)cc3)ccc2O1`, the cytotoxicity call was “active”. Consider `Cc1cc(C(=O)N2CCNC(=O)C2(C)C)no1`, for which the cytotoxicity call was “inactive”. For `C[C@@H]1CN([C@@H](C)CO)C(=O)c2cccc(NC(=O)C3CCCCC3)c2O[C@H]1CN(C)Cc1ccc(Oc2ccccc2)cc1` the value was “inactive”. Take `C=CC(C)(O)CCC1C(C)(O)CCC2C(C)(C)CCCC21C` (stereo not given): the cytotoxicity call is “inactive”.

For `C[C@@H]1CN([C@H](C)CO)C(=O)c2cc(NC(=O)CCN3CCOCC3)ccc2O[C@@H]1CN(C)Cc1ccc2c(c1)OCO2`, the cytotoxicity call was “inactive”. For `C[C@@H]1CN([C@@H](C)CO)C(=O)c2cc(NS(=O)(=O)c3ccc(Cl)cc3)ccc2O[C@@H](C)CCCCO[C@@H]1CN(C)C(=O)NC1CCCCC1` the value was “inactive”.

`CN1C(=O)c2cc(NC(=O)c3ccc(C(F)(F)F)cc3)ccc2OC[C@@H]2O[C@H](CC(=O)NC3Cc4ccccc4C3)CC[C@@H]21`: the cytotoxicity call is “inactive”. Take `Nc1ccc(S(=O)(=O)c2ccc(N)cc2)cc1`: the cytotoxicity call is “inactive”.

As to `CS(=O)(=O)O.OC(CCN1CCCCC1)(c1ccccc1)c1ccccc1`, the cytotoxicity call is “inactive”. Regarding `Cc1ccc(S(=O)(=O)Nc2ccc3c(c2)C(=O)N([C@@H](C)CO)C[C@@H](C)[C@H](CN(C)S(=O)(=O)c2ccc(Cl)cc2)OCCCC[C@@H](C)O3)cc1`, the cytotoxicity call is “inactive”. As to `CC(C)NC(=O)N(C)C[C@H]1Oc2c(NS(=O)(=O)c3ccc(F)cc3)cccc2C(=O)N([C@H](C)CO)C[C@@H]1C`, the cytotoxicity call was “inactive”. `C[C@H](CO)N1C[C@H](C)[C@H](CN(C)Cc2ccc3c(c2)OCO3)Oc2c(NS(C)(=O)=O)cccc2C1=O`: the cytotoxicity call was “inactive”. For `Nc1nc(=O)[nH]cc1NC(=O)c1ccccc1` the value was “inactive”; for `C[C@@H]1CCCCO[C@H](CN(C)Cc2ccc3c(c2)OCO3)[C@H](C)CN([C@H](C)CO)C(=O)c2cc(NS(=O)(=O)c3ccc(Cl)cc3)ccc2O1`, “inactive”; for `Cc1cc(O)c(C(=O)NC(C(=O)NC2C(=O)N3C(C(=O)O)=C(CSc4nnnn4C)CSC23)c2ccc(O)cc2)cn1` (stereo not given), “inactive”. In the case of `Cc1ccc(-c2ccc3c(c2)O[C@H](CN(C)C(=O)Nc2ccc(C(F)(F)F)cc2)[C@H](C)CN([C@@H](C)CO)S3(=O)=O)cc1`, the cytotoxicity call is “inactive”.

As to `C[C@@H]1CN([C@@H](C)CO)S(=O)(=O)c2ccc(C#CC3(O)CCCC3)cc2O[C@H]1CN(C)C(=O)Cc1ccncc1`, the cytotoxicity call is “inactive”. Turning to `C[C@@H]1CN([C@@H](C)CO)C(=O)CCCn2nncc2CO[C@@H]1CN(C)C(=O)C1CC1`, the cytotoxicity call is “inactive”.

Turning to `CCCCCCCCCCCCCCCCOP(=O)([O-])OCC[N+](C)(C)C`, the cytotoxicity call was “inactive”. For `C[C@@H]1CCCCO[C@@H](CN(C)Cc2ccc3c(c2)OCO3)[C@H](C)CN([C@@H](C)CO)C(=O)c2cc(NC(=O)Nc3ccc4c(c3)OCO4)ccc2O1`, the cytotoxicity call is “inactive”.

As for `C[C@H](CO)N1C[C@H](C)[C@@H](CN(C)Cc2ccc(C(F)(F)F)cc2)Oc2c(NC(=O)c3ccc(-c4nccs4)cc3)cccc2C1=O`, the cytotoxicity call was “inactive”. For `COc1ccc([Si](C)(C)[C@H]2[C@H](CC(=O)N(CCO)Cc3ccccc3)O[C@@]3(C(=O)N(Cc4cccc(N5C(=O)c6cccc7cccc5c67)c4)c4ccccc43)[C@@H]2C)cc1` the value was “active”; for `CC(C)NCC(O)COc1cccc2[nH]c3ccccc3c12` (stereo not given), “active”; for `C=CC1=C(C)C(=Cc2[nH]c(Cc3[nH]c(C=C4NC(=O)C(C)=C4C=C)c(C)c3CCC(=O)O)c(CCC(=O)O)c2C)NC1=O`, “inactive”. `O=C1O[C@@H](c2ccccc2)[C@@H](c2ccccc2)N2[C@@H](c3ccccc3OCCO)[C@]3(C(=O)Nc4ccc(C#CC5(O)CCCCCC5)cc43)[C@@H](C(=O)O)[C@H]12`: the cytotoxicity call was “inactive”. With `C[C@H]1CN([C@@H](C)CO)C(=O)Cc2cc(NC(=O)Cc3ccccc3)ccc2O[C@H]1CN(C)Cc1ccc(-c2ccccc2)cc1`, the cytotoxicity call was “active”. `CC(=O)OC[C@H]1O[C@H](C/C=N/O[C@H](C)c2cn([C@@H]3COC[C@H]3O)nn2)C=C[C@@H]1OC(C)=O`: the cytotoxicity call is “inactive”. For `C[C@@H]1CN([C@H](C)CO)C(=O)c2cc(NC(=O)Nc3ccc(C(F)(F)F)cc3)ccc2O[C@@H](C)CCCCO[C@H]1CN(C)Cc1ccc(C(F)(F)F)cc1`, the cytotoxicity call is “active”. With `C[C@@H]1CN([C@H](C)CO)C(=O)c2cc(NC(=O)Cc3ccccc3)ccc2O[C@@H](C)CCCCO[C@H]1CN(C)S(=O)(=O)c1ccc(Cl)cc1`, the cytotoxicity call is “inactive”. With `OCc1ccc(-c2cccs2)cc1`, the cytotoxicity call is “inactive”.

For `C[C@@H]1CN([C@H](C)CO)C(=O)c2cc(NS(=O)(=O)c3ccc(F)cc3)ccc2O[C@@H](C)CCCCO[C@H]1CN(C)C(=O)Nc1ccc(F)cc1`, the cytotoxicity call was “inactive”. With `N#C[C@@H]1[C@@H](c2ccc(C#Cc3ccccn3)cc2)[C@H](CO)N1C(=O)CN1CCOCC1`, the cytotoxicity call was “inactive”. For `COc1ccc(-c2coc3cc(O)ccc3c2=O)c(OC)c1OC` the value was “inactive”. Take `C[C@@H]1CCCCO[C@H](CN(C)CC2CCCCC2)[C@@H](C)CN([C@H](C)CO)C(=O)c2cc(NS(=O)(=O)c3ccc(F)cc3)ccc2O1`: the cytotoxicity call is “inactive”.

Take `CC[C@@H](C)SSc1ncc[nH]1`: the cytotoxicity call was “inactive”. Take `O=C(O)C1(c2ccccc2)CCCC1`: the cytotoxicity call was “inactive”. For `COc1ccc(NC(=O)Nc2ccc3c(c2)CC(=O)N([C@@H](C)CO)C[C@H](C)[C@H](CN(C)C(=O)Nc2ccc(C(F)(F)F)cc2)O3)cc1`, the cytotoxicity call is “active”. Take `C[C@@H]1CCCCO[C@@H](CN(C)C(=O)Nc2ccccc2)[C@@H](C)CN([C@@H](C)CO)C(=O)c2cc(NS(=O)(=O)c3ccccc3)ccc2O1`: the cytotoxicity call is “inactive”. `COc1ccc(CNC(=O)C[C@@H]2CC[C@@H]3[C@@H](COc4ccc(NC(=O)C5CC5)cc4C(=O)N3C)O2)cc1`: the cytotoxicity call was “inactive”. As to `Cc1ccc(S(=O)(=O)N2CCO[C@@H]2CNC(=O)C(=O)NCc2ccccn2)cc1`, the cytotoxicity call is “inactive”.
